An excerpt weighted towards active compounds, which were near 0.5% of everything screened.
E coli growth-1 = E. coli growth inhibition | Escherichia coli growth, OD600, 23 h; hits give low values | OD600 absorbance (no concentration beside the values) | actives 0.21% (n = 330,000) | AID 1053175;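 active = OD600 absorbance below the run mean of sample wells minus 3.6 SD, in any replicate, cut at about 0.56 in these data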
Tat transport = blocks Tat-dependent protein export in E. coli. AID 488895. actives 0.036% (n = 340,000). inhibition, % at 10 µM. E. coli MC4100 TorA-mCherry Tat export, fluorescence;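 active = mean replicate inhibition at least 50% and at least half of replicates individually reaching 50%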;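 also: exported cargo escapes ClpAP degradation while cytoplasmic cargo is degraded and loses fluorescence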
AddAB inh = less growth of phage-infected E. coli with AddAB; E. coli expressing H. pylori AddAB, absorbance growth; inhibition, % at 11.9 µM; actives 0.29% (n = 330,000); in the data active = inhibition above about 12%
phage Ecoli inh = E. coli growth loss with phage present. growth absorbance. inhibition, % at 11.9 µM. actives 0.26% (n = 360,000). AID 651602; in the data active = inhibition above about 11%
E coli growth-2 = counter-screen for AddAB inhibitors: E. coli growth inhibition; E. coli V3065 growth, OD600 absorbance, 18 h; actives 0.27% (n = 330,000); inhibition, % at 11.9 µM;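 active = inhibition above the campaign's mean inhibition across all tested compounds plus 3 SD, cut at about 9.9% in these data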;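 also: uninfected addAB+ strain grown without phage in ampicillin broth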
AddAB conf = growth loss of T4-infected E. coli expressing H. pylori AddAB, confirmed; shares compounds with AddAB inh; E. coli V3065 expressing H. pylori AddAB, T4 phage, OD; T4 phage with gene 2 nonsense mutations; inhibition, % at 11.9 µM; actives 64% (n = 880); AID 488942;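 active = mean inhibition above a set limit taken from the earlier primary screen, cut at about 13% in these data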;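 also: higher means less bacterial growth since AddAB block lets phage replicate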
RecBCD counter = reduces growth of phage-infected RecBCD+ E. coli, AddAB inhibitor counter-screen; shares compounds with AddAB inh; E. coli V66 + mutant T4 phage, OD growth; actives 73% (n = 880); inhibition, % at 11.9 µM; AID 488955;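 active = mean inhibition above the mean of solvent-only control wells plus 3 SD, cut at about 4% in these data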;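 also: optical density read after an 18 h incubation at 37 °C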
Bact viability = counter-screen: bacterial growth inhibition; shares compounds with AddAB inh; bacterial viability, absorbance (AddAB counterscreen); inhibition, % at 11.9 µM; actives 35% (n = 880); in the data active = inhibition above about 25%
RecBCD conf = confirmation: growth loss of phage-infected RecBCD+ E. coli (RecBCD inhibitor screen); shares compounds with phage Ecoli inh; E. coli V66 + T4 2- phage, growth OD; inhibition, % at 11.9 µM; actives 45% (n = 890); AID 651982;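 active = mean inhibition over triplicates exceeding the hit threshold derived in the original primary screen, cut at about 11% in these data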
Ecoli viability = inhibits E. coli viability, flagging RecBCD hits as nonselective | shares compounds with phage Ecoli inh | absorbance (OD) growth | inhibition, % at 11.9 µM | actives 29% (n = 890) | AID 651983; in the data active = inhibition above about 20%;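 also: E. coli strain V66 grown with compound alone and no phage infection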
AddAB phage OD = growth loss of phage-infected AddAB E. coli, RecBCD counter-screen; E. coli expressing H. pylori AddAB + T4 phage, OD growth; gene 2 mutant T4, recBCD-deleted host; shares compounds with phage Ecoli inh; inhibition, % at 11.9 µM; actives 45% (n = 890);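 active = mean inhibition above the solvent-only control wells' mean plus 3 SD, cut at about 22% in these data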;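 also: higher means less bacterial growth from phage killing when AddAB is blocked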
Large screens that a line does not name were inactive (follow-up assays come after a bar, where shown).

CCCCC(=O)NC(c1ccccc1Cl)c1ccc2cccnc2c1O (stereo not drawn)	AddAB inh 19, phage Ecoli inh 21, E coli growth-2 28 (no result: E coli growth-1) | AddAB conf 22 | RecBCD counter 19 | Bact viability inactive | RecBCD conf 14 | Ecoli viability inactive | AddAB phage OD 24
O=[N+]([O-])c1ccc(/C=[N+](\[O-])CCO)o1	AddAB inh 99, phage Ecoli inh 97, E coli growth-2 99 (no result: E coli growth-1) | AddAB conf 98 | RecBCD counter 99 | Bact viability 99 | RecBCD conf 105 | Ecoli viability 107 | AddAB phage OD 105
COc1ccc(/C=N/NC(=O)c2nc(-c3ccccc3)n(-c3ccccc3)n2)c(O)c1	AddAB inh 21, phage Ecoli inh 22, E coli growth-2 19 (no result: E coli growth-1) | AddAB conf inactive | RecBCD counter 19 | Bact viability inactive | RecBCD conf 11 | Ecoli viability inactive | AddAB phage OD inactive
O=C(CSc1nnc(-c2ccccc2O)n1Cc1ccccc1)NNC(=O)c1ccccc1O	AddAB inh 25, phage Ecoli inh 13, E coli growth-2 14 | AddAB conf inactive | RecBCD counter 5.9 | Bact viability inactive | RecBCD conf inactive | Ecoli viability inactive | AddAB phage OD inactive
Oc1cccc(C(Nc2nccs2)c2ccc3cccnc3c2O)c1 (stereo not drawn)	AddAB inh 18, phage Ecoli inh 16, E coli growth-2 16 | AddAB conf 19 | RecBCD counter 17 | Bact viability inactive | RecBCD conf inactive | Ecoli viability inactive | AddAB phage OD inactive
COc1ccc(Cl)cc1C(Nc1cccnc1)c1ccc2cccnc2c1O (stereo not drawn)	AddAB inh 14, phage Ecoli inh 16, E coli growth-2 23 | AddAB conf inactive | RecBCD counter 12 | Bact viability inactive | RecBCD conf inactive | Ecoli viability inactive | AddAB phage OD inactive
O=c1cc2oc3cc(O)c(O)cc3c(-c3ccccc3[N+](=O)[O-])c-2cc1O	AddAB inh 13, phage Ecoli inh 11, E coli growth-2 12 | AddAB conf inactive | RecBCD counter 12 | Bact viability inactive | RecBCD conf inactive | Ecoli viability inactive | AddAB phage OD inactive
Cc1ccc(N2C(=O)C(CC(=O)Nc3cccc(F)c3)N(C3CC3)C2=O)cc1 (stereo not drawn)	none
COc1ccccc1NC(=O)NNC(=O)c1cc2ccccc2cc1O	AddAB inh 15, phage Ecoli inh 12, E coli growth-2 12 | AddAB conf 14 | RecBCD counter 14 | Bact viability inactive | RecBCD conf inactive | Ecoli viability inactive | AddAB phage OD inactive
COC(=O)N/N=C/c1ccc([N+](=O)[O-])o1	AddAB inh 97, phage Ecoli inh 19, E coli growth-2 79 (no result: E coli growth-1) | AddAB conf 99 | RecBCD counter 21 | Bact viability 67 | RecBCD conf 13 | Ecoli viability inactive | AddAB phage OD 103
Cc1ccc(NC(=O)Nc2ncccc2C)cc1	none
CCn1cc(C(=O)Nc2ccccc2)c(=O)c2ccc(C)nc21	none (no result: Tat transport, phage Ecoli inh)
O=C(CSc1cccc[n+]1[O-])Nc1ccc2c(c1)OCO2	none
NC(=O)N/N=C/c1ccc([N+](=O)[O-])o1	AddAB inh 101, phage Ecoli inh 63, E coli growth-2 101 (no result: E coli growth-1) | AddAB conf 98 | RecBCD counter 40 | Bact viability 98 | RecBCD conf 34 | Ecoli viability 57 | AddAB phage OD 103
O=C(NNC(=O)c1cc2cc(Br)ccc2oc1=O)c1ccc(O)cc1O	AddAB inh 24, phage Ecoli inh 18, E coli growth-2 23 | AddAB conf inactive | RecBCD counter 14 | Bact viability inactive | RecBCD conf inactive | Ecoli viability inactive | AddAB phage OD inactive
CCc1cccc(NS(=O)(=O)c2c(C)n[nH]c2C)c1	none
CCOC(=O)C1=C(C)NC(=O)NC1c1ccc([N+](=O)[O-])o1 (stereo not drawn)	none
O=C(/C=C1\NC2(CCCC2)Cc2ccccc21)C(=O)N/N=C/c1ccccc1O	AddAB inh 16, phage Ecoli inh 25, E coli growth-2 13 (no result: E coli growth-1) | AddAB conf 30 | RecBCD counter 25 | Bact viability inactive | RecBCD conf 19 | Ecoli viability 22 | AddAB phage OD 25
CC(C)(C)C(=O)N1CCN(c2ccc([N+](=O)[O-])c(NCC3CCCO3)c2)CC1 (stereo not drawn)	none
O=C(c1cnn(-c2ccccc2)c1)c1cc(Br)ccc1O	none
O=C(CSc1nc2ccccc2s1)Nc1ccc(N2CCOCC2)c(Cl)c1	AddAB inh 21, phage Ecoli inh 16, E coli growth-2 12 | AddAB conf 19 | RecBCD counter 12 | Bact viability inactive | RecBCD conf inactive | Ecoli viability inactive | AddAB phage OD 24
Oc1c(Cl)c(Cl)c2ncccc2c1Cl	none (no result: AddAB inh, E coli growth-2)
CCCNC(=O)c1ccc2c(=O)c(O)c(-c3cccc(Br)c3)[nH]c2c1	AddAB inh 15, phage Ecoli inh 20, E coli growth-2 13 | AddAB conf 14 | RecBCD counter 13 | Bact viability inactive | RecBCD conf 12 | Ecoli viability inactive | AddAB phage OD inactive
NS(=O)(=O)c1ccc(N=Nc2c(O)ccc3ccccc23)cc1	none
O=C(NNC(=S)NC(=O)c1ccccc1)c1ccc([N+](=O)[O-])cc1	none
COc1ccc(-c2cc(N3CCCC3)n3ncnc3n2)cc1	AddAB inh 17, phage Ecoli inh 14, E coli growth-2 20 | AddAB conf 21 | RecBCD counter 14 | Bact viability inactive | RecBCD conf inactive | Ecoli viability inactive | AddAB phage OD inactive
Cn1nnnc1N=N/C(=N/Nc1ccccc1)c1ccccc1	AddAB inh 25, phage Ecoli inh 20, E coli growth-2 21 (no result: E coli growth-1) | AddAB conf 25 | RecBCD counter 23 | Bact viability inactive | RecBCD conf 11 | Ecoli viability inactive | AddAB phage OD inactive
Cc1ccccc1CNC(=O)c1ccccc1C	none
CC(C)(C)C(=O)NC(=S)Nc1ccc(S(=O)(=O)Nc2nccs2)cc1	none
